# Source: PubChem (several laboratories)
# NCOA2 inhibitor: human SRC2 (NCOA2) inhibition | HEK293 GAL4-SRC2 luciferase reporter, luminescence | Q15596 | AID 651957 | 0.17% of 370,000 active | inhibition, % at 9 µM;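 active = inhibition above the mean inhibition of all tested compounds plus 3 SD, set per campaign, cut at about 52% in these data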
# NR5A2 inv ag: suppresses constitutive activity of human LRH-1; HEK293T StAR-luciferase reporter, LRH-1 transfected, 24 h; inhibition, % at 3.6 µM; O00482; 0.13% of 360,000 active; AID 602396;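 active = inhibition above the mean inhibition of all tested compounds plus 3 SD, cut at about 73% in these data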
# NCOA1 inh: inhibits human SRC1 coactivator; HEK293 GAL4-SRC1 luciferase reporter, luminescence; inhibition, % at 3.6 µM; Q15788; 0.12% of 360,000 active;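 active = inhibition above the campaign mean plus 3 SD, with each screening campaign given its own cutoff, cut at about 60% in these data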
# NCOA3 inh: human NCOA3 inhibition; Q9Y6Q9; inhibition, % at 3.6 µM; AID 588352; 0.17% of 360,000 active; HEK293 GAL4-SRC3 luciferase reporter, luminescence;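 active = inhibition above a per-campaign cutoff, the mean of all compounds plus 3 SD, cut at about 60% in these data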;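 note: higher means less SRC3-driven luciferase light from the GAL4 reporter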
# NR2F2 inh: blocks human COUP-TFII nuclear receptor | AID 686940 | inhibition, % at 8.6 µM | HEK293T NGFI-A luciferase reporter, luminescence | 0.7% of 370,000 active;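 active = inhibition above a per-plate cutoff, mean inhibition of test wells between control levels plus 3 SD, cut at about 38% in these data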;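 note: cells cotransfected with COUP-TFII expression vector driving the NGFI-A reporter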
# Gli-Sufu antag: blocks Gli-Sufu signaling in a luciferase reporter; Sufu-KO-LIGHT fibroblasts, Gli luciferase reporter luminescence; inhibition, % at 5 µM; 0.74% of 340,000 active;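 active = inhibition above about 55%, limit read from the data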
# Gli antag conf: confirmation of Gli-SUFU pathway antagonists; Sufu-KO-LIGHT cells, Gli luciferase reporter, luminescence; inhibition, % at 5 µM; 40% of 2,500 active; shares compounds with Gli-Sufu antag;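 active = mean inhibition at 5 µM reaching about 45%, limit read from the data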
# Gli cytotox: counter-screen for Gli-SUFU antagonists: cytotoxicity; shares compounds with Gli-Sufu antag; Sufu-KO-LIGHT cells cytotoxicity, ATP luminescence; cytotoxicity, % at 5 µM; 32% of 2,500 active;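 active = mean cytotoxicity at 5 µM above about 25%, limit read from the data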;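 note: cells exposed to compound overnight for roughly 16 to 18 hours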
# Wnt3a cs: inhibits Wnt3a reporter, counter-screen for Gli-SUFU antagonists; inhibition, % at 6.25 µM; 20% of 2,500 active; shares compounds with Gli-Sufu antag; AID 651995; Wnt-LIGHT cells, Wnt3a-driven luciferase reporter, luminescence;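 active = mean inhibition above about 25%, limit read from the data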
# Numbers stand for hits; – = inactive; · = not tested or not shown. Rows were chosen to be rich in hits. Some 1.3% of all compounds tested hit in one or more screens of this group.
SMILES,NCOA2 inhibitor,NR5A2 inv ag,NCOA1 inh,NCOA3 inh,NR2F2 inh,Gli-Sufu antag,Gli antag conf,Gli cytotox,Wnt3a cs
COC(=O)c1cc(-c2ccc(Cl)s2)c(=O)n2c1CCC2,–,·,·,·,–,·,·,·,·
COc1ccc(OC)c(NC(=O)COC(=O)c2ccc(-n3cnnn3)cc2)c1,–,–,–,–,–,69,–,–,–
Cc1cc(C)cc(N(CC(=O)NC2CCC(C)CC2)S(=O)(=O)c2ccc([N+](=O)[O-])cc2)c1 (stereo not drawn),–,·,·,·,–,·,·,·,·
COc1cc2c(c(OC)c1OC)-c1ccc(OC)c(=O)cc1C(NC(=O)c1ccccc1)CC2 (stereo not drawn),–,–,–,–,–,–,·,·,·
CCC1Sc2ccc(S(=O)(=O)CCC(=O)Nc3ccccc3Cl)cc2NC1=O (stereo not drawn),–,–,–,–,–,–,–,–,–
CCOC(=O)C1(CC2CCCCO2)CCN(Cc2cc3ccccc3[nH]2)CC1 (stereo not drawn),–,–,–,–,–,59.4,–,–,–
c1ccc(-c2nnc(SCc3nc4ccccc4[nH]3)n2Cc2ccco2)cc1,–,–,–,–,–,–,·,·,·
Cc1cccnc1N=O,–,·,·,·,–,·,·,·,·
Cc1nc2ccccc2n1CC(O)COc1ccc(Br)cc1 (stereo not drawn),–,–,–,–,–,–,·,·,·
CCCCN(C)C(=O)CSc1nnc(-c2cc(OC)c(OC)c(OC)c2)o1,–,·,·,·,–,·,·,·,·
CCC(C)[C@H](NC(=O)N1CC(=O)Nc2ccccc21)C(=O)Nc1nccs1 (stereo partly drawn),–,–,–,–,–,60,–,26,–
CC1(C)Cc2ccccc2C2=C(C(=O)N3CCCCCC3)C(=O)C(=O)N21,–,–,–,–,–,72,–,–,–
COC(=O)[C@@]12CCCCC=C1N(CCc1ccc(Cl)cc1)C(=O)[C@H]2CC(=O)NCCc1ccccc1OC,–,·,·,·,–,·,·,·,·
O=C(CCn1nnc(-c2cccs2)n1)N1CCCCC1,–,·,·,·,–,·,·,·,·
CCOC(=O)C1(CCc2ccccc2)CCN(Cc2cc(OC)c(OC)cc2OC)CC1,–,–,–,–,–,60.2,–,–,–
COc1cccc(C(=O)N[C@H](C(=O)N2CCC[C@H]2C(=O)NC2CCCC2)c2ccccc2)c1,–,·,·,·,–,·,·,·,·
COc1cccc(/C=C/c2ccncc2)c1OC,–,–,–,–,–,56,46,–,–
O=C(NCc1ccc(F)c(F)c1)c1cccc2c(-c3cccnc3)coc12,–,–,–,–,–,·,·,·,·
Cc1ccc(NC(=O)OCCN(C)C(=O)Nc2ccc(C)cc2C)c(C)c1,–,·,·,·,–,·,·,·,·
Cc1c(Cl)cccc1NC(=O)CCN1CCN(CCO)CC1,–,–,–,–,–,–,·,·,·
CC(=O)OCC1=C(C(=O)O)N2C(=O)C(NC(=O)c3ccc(COc4ccc(Cl)cc4)o3)C2SC1 (stereo not drawn),–,–,–,–,–,–,–,–,–
O=C(/C=C/c1ccc(OCc2ccccc2)c(OCc2ccccc2)c1)c1cccnc1,–,–,–,–,–,–,–,–,–
O=C(C[C@H]1C/C=C\C[C@H](NC(=O)OCC2c3ccccc3-c3ccccc32)C(=O)O[C@H](c2ccccc2)CNC1=O)N[C@H](CO)Cc1ccccc1,·,–,–,–,·,63,54,34,–
Cc1cc(NC(=O)C2CCN(S(=O)(=O)Cc3ccccc3)CC2)ccc1-n1cnnn1,–,–,–,–,–,60,–,–,–
Cc1cccc(C2=CC(=O)CC(C)(C)C2=O)c1,–,·,·,·,–,·,·,·,·
CC1=NCCN1S(=O)(=O)c1cc(Cl)ccc1Cl,–,–,–,–,–,56,–,–,–
O=C(C1=C[C@H](c2coc3ccccc3c2=O)C[C@H](OCc2ccc(CO)cc2)O1)N1CCN(Cc2ccc3c(c2)OCO3)CC1,–,–,–,–,–,–,–,–,–
O=C(Cc1cccs1)Nc1ccc2c(c1)C(=O)OC2,–,–,–,–,–,99.0,–,–,–
